Experimental data reported in PubChem BioAssay (NCATS).
Inconclusive results are not listed. The source made the active and inactive calls. Unless noted, calls come from the whole dose curve; as a rule, active = well fitted curve in the direction sought with a large enough effect; inconclusive = small, poorly fitted or top-dose-only effect, or another doubt; inactive = no such curve, though single readings can be large; an effect the other way counts as inactive or inconclusive.

Assays:
[1] = NS1 protein of Zika virus - qHTS assay to identify small molecule inhibitors in human HEK 293 cells (AID 1347053); note: nearly all actives have a fitted effect of over 55% in size; note: potency is the fitted concentration of half-maximal effect
Method in brief: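 HEK 293 cells pretreated with compound for 1 h, then infected with ZIKV MR766 (MOI 0.5) for 24 h at 37 C. NS1 detected by TR-FRET with two anti-NS1 antibodies; normalized to uninfected (0%) and infected (100%) wells.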

[2] = qHTS for Inhibitors of the Functional Ribonucleoprotein Complex (vRNP) of Lassa (LASV) Arenavirus: LASV Primary Screen - GLuc reporter signal (AID 1347082; calls by dose curve; tested in HEK293 reporter line; note: series mostly up to about 57 µM; nearly all actives have a fitted effect of over 60% in size)
[3] = qHTS for Inhibitors of the Functional Ribonucleoprotein Complex (vRNP) of Lassa (LASV) Arenavirus: Viability assay - alamar blue signal for LASV Primary Screen (AID 1347083; calls by dose curve; tested in HEK293 reporter line; note: series mostly up to about 57 µM; nearly all actives have a fitted effect of over 80% in size)
[4] = qHTS for Inhibitors of the Functional Ribonucleoprotein Complex (vRNP) of Lymphocytic Choriomeningitis Arenaviruses (LCMV): Viability assay - alamar blue signal for LCMV Primary Screen (AID 1347085; calls by dose curve; tested in HEK293 reporter line; note: series mostly up to about 57 µM; nearly all actives have a fitted effect of over 80% in size)
[5] = target: Nucleoprotein (Lymphocytic choriomeningitis virus (strain Armstrong)) (UniProt P09992); test: qHTS for Inhibitors of the Functional Ribonucleoprotein Complex (vRNP) of Lymphocytic Choriomeningitis Arenaviruses (LCMV): LCMV Primary Screen - GLuc reporter signal (AID 1347086; calls by dose curve; note: series mostly up to about 57 µM; nearly all actives have a fitted effect of over 70% in size)
Sequence of Nucleoprotein (Lymphocytic choriomeningitis virus (strain Armstrong)) (P09992 whole entry, looked up): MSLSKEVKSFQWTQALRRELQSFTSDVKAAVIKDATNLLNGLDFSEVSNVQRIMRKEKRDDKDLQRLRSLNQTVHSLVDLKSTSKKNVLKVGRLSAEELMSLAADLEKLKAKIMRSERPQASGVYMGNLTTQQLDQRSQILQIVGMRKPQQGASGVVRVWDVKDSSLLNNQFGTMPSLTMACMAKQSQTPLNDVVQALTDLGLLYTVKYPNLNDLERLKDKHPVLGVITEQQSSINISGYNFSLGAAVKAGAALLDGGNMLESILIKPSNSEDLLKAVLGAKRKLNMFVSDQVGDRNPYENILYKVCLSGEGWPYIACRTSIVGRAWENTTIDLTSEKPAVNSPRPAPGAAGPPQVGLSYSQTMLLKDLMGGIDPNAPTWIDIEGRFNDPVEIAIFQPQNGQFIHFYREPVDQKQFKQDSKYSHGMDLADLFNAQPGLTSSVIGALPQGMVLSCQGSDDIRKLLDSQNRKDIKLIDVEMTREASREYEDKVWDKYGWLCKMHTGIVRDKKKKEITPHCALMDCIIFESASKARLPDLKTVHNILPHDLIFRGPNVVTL

[6] = target: Atrial natriuretic peptide receptor 2 (Homo sapiens) (UniProt P20594); test: Natriuretic polypeptide receptor (hNpr2) antagonism - Pilot subtype selectivity assay (AID 1347050; calls by dose curve)
Sequence of Atrial natriuretic peptide receptor 2 (Homo sapiens) (P20594 whole entry, looked up): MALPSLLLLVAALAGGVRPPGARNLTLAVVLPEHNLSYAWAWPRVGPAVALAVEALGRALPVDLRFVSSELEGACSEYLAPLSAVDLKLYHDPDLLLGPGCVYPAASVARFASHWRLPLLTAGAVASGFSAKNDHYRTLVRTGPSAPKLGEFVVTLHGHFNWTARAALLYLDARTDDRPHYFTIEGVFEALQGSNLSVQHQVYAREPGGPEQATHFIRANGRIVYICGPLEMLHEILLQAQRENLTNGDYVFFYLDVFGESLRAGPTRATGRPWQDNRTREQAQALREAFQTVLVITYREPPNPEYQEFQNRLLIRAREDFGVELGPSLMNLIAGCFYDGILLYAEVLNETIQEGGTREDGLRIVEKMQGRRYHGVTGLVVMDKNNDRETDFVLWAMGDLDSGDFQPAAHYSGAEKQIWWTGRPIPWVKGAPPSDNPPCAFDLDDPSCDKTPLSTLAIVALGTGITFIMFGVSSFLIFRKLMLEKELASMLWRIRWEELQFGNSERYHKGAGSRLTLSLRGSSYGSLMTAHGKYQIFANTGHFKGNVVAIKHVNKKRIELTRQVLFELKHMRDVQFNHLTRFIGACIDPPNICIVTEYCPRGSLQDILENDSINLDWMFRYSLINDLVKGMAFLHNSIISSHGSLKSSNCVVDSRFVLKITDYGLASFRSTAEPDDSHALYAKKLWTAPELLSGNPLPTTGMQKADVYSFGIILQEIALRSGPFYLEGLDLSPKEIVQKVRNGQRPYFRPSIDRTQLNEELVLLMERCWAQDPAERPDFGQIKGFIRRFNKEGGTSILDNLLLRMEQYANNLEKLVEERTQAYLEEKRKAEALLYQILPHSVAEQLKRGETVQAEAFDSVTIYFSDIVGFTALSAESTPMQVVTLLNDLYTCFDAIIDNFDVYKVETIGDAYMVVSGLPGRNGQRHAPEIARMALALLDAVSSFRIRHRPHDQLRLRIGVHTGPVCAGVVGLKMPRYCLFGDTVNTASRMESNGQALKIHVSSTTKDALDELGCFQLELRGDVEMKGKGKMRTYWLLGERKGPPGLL
Method in brief: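 HEK293 cells expressing hNpr2 and a GloSensor cGMP luciferase sensor, 1500/well, preloaded 2 h with 2% GloSensor reagent, compound 30 min, then 1 nM hNppC for 20 min. Antagonism from luminescence after versus baseline pre-read; LOPAC in 1:5 titrations.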

[7] = target: T1, Tyrosine-protein phosphatase non-receptor type substrate 1 (Homo sapiens) + Leukocyte surface antigen CD47 (Homo sapiens) (UniProt P78324+Q08722); test: CD47-SIRPalpha protein protein interaction - LANCE assay qHTS validation (AID 1347057; active = well fitted curve in the direction sought with a large enough effect in the signal ratio, with a control signal flat, not every such curve was filed as active; the % refers to the signal ratio; note: series mostly up to about 38 µM)
T1 sequence (P78324 whole entry, looked up): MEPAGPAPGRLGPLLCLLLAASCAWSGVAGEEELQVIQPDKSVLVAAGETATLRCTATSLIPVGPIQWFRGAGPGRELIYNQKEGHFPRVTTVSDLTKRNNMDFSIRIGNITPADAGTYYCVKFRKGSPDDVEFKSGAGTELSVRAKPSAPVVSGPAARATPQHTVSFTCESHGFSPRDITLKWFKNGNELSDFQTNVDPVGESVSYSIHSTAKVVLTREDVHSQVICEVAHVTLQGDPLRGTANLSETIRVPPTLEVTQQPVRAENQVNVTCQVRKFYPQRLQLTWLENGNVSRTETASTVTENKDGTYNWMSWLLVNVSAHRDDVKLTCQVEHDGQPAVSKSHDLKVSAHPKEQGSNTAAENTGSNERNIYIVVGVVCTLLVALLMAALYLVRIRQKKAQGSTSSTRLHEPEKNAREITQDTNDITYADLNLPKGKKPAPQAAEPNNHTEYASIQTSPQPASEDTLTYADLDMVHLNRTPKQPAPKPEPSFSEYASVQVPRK
T1 sequence (Q08722 whole entry, looked up): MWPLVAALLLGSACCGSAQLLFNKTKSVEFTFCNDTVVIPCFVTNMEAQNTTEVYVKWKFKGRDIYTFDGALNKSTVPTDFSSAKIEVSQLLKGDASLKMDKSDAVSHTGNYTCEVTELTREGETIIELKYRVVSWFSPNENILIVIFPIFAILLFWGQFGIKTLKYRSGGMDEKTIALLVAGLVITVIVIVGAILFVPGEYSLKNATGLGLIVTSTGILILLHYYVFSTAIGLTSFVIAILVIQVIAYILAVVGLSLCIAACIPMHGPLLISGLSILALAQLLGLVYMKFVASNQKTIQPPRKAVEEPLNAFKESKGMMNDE
Method in brief: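 First, His-tagged CD47 and Eu-labelled anti-His antibody met the compound for 30 min; next, site-specifically biotinylated SIRPalpha was added for 30 min; finally streptavidin-APC was added before reading the TR-FRET ratio.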

[8] = target: T1, Tyrosine-protein phosphatase non-receptor type substrate 1 (Homo sapiens) + Leukocyte surface antigen CD47 (Homo sapiens); test: CD47-SIRPalpha protein protein interaction - HTRF assay qHTS validation (AID 1347058; active = well fitted curve in the direction sought with a large enough effect in the signal ratio, not every such curve was filed as active; the % refers to the signal ratio;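 note: recombinant soluble extracellular CD47 with His tag and biotinylated SIRPalpha domains; series mostly up to about 38 µM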)
Method in brief: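 TR-FRET read (Ch1/Ch2 ratio) of soluble extracellular CD47 and Avi-biotinylated SIRPalpha domains in PBS pH 7.4 with 0.05% IGEPAL; 7-point compound titration. Sequential 30 min room-temperature steps; non-biotinylated SIRPalpha as control inhibitor.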

[9] = target: T1, Tyrosine-protein phosphatase non-receptor type substrate 1 (Homo sapiens) + Leukocyte surface antigen CD47 (Homo sapiens); test: CD47-SIRPalpha protein protein interaction - Alpha assay qHTS validation (AID 1347059);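 note: bead proximity luminescence from CD47 binding SIRPalpha after compound preincubation with SIRPalpha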
Method in brief: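 Biotinylated Avi-tagged SIRPalpha (25 nM) preincubated 30 min with compound, then His-tagged CD47 (12.5 nM) added 30 min; AlphaScreen with Ni-NTA acceptor and streptavidin donor beads. PBS pH 7.4, 0.05% IGEPAL, room temperature; 7-point titrations.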

[10] = target: Parathyroid hormone/parathyroid hormone-related peptide receptor (Homo sapiens) (UniProt Q03431); test: qHTS for PTHR1 Agonists: Optimization Screen against the NCGC LOPAC library (AID 1347079);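 note: GloSensor cAMP luminescence in HEK-293 GP2 cells expressing human PTHR1 with IBMX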
Sequence of Parathyroid hormone/parathyroid hormone-related peptide receptor (Homo sapiens) (Q03431 whole entry, looked up): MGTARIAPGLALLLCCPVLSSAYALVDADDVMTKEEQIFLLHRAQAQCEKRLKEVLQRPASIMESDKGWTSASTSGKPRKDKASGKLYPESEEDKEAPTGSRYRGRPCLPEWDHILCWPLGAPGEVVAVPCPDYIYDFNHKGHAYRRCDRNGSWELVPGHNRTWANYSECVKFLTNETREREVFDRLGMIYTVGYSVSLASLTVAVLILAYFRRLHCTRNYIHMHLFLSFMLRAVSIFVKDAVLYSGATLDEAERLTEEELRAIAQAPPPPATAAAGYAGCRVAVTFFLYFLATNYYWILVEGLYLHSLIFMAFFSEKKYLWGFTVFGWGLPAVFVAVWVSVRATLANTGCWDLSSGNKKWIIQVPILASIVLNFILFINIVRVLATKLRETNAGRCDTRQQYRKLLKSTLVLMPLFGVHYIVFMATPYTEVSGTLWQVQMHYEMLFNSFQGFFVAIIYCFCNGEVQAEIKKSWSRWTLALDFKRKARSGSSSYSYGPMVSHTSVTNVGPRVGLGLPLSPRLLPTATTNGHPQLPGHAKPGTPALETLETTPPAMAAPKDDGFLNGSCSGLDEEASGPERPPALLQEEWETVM
Method in brief: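 Agonist readout: GloSensor cAMP luminescence, read after 15 min at room temperature. HEK-293-derived GP2 line carries PTHR1; compounds tested as a titration for 1 hr at 37C in presence of IBMX. M-PTH (1-15) served as control.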

Measured: Potency

CCOC(=O)c1cncn1C(C)c1ccccc1 (stereo unspecified)
inactive: [1] | [2] | [3] | [4] | [5]

CCC(=O)C(CCN(C)C)(c1ccccc1)c1ccccc1
inactive: [1] | [2] | [3]

COc1ccc(OC)c(CC(C)N)c1 (stereo unspecified)
inactive: [1] | [2] | [3] | [4] | [5]

C[N+]1(CCC(C(N)=O)(c2ccccc2)c2ccccc2)CCCCC1
inactive: [1] | [2] | [3] | [4] | [5]

COc1ccc2c(C(=O)c3ccc(Cl)cc3)c(C)n(CC(=O)O)c2c1
inactive: [1]

C[C@]12CC[C@H]3[C@@H](CCC4=CC(=O)CC[C@@]43C)[C@@H]1CC[C@@H]2C(=O)O
inactive: [1] | [2] | [3] | [4] | [5]

Cc1c(Cl)c(=O)oc2cc(OP(=O)(OCCCl)OCCCl)ccc12
inactive: [1] | [2] | [3] | [4] | [5]

O=C(O)c1nn(Cc2ccc(Cl)cc2Cl)c2ccccc12
inactive: all assays above

CC(C)(C)OC(=O)c1ncn2c1[C@@H]1CCCN1C(=O)c1c(Br)cccc1-2
inactive: [1] | [2] | [3] | [4]

O=C(O)Cc1ccccc1
inactive: [1] | [2] | [3] | [4] | [5]

COc1ccc(CN2CCNCC2)c(OC)c1OC
inactive: [1] | [2] | [3] | [4] | [5]

OC(c1ccccc1)(c1ccccc1)C1CCNCC1
inactive: [1] | [2] | [3] | [4] | [5]

CCOC(=O)NC(C)(C)Cc1ccc(Cl)cc1
inactive: [1] | [2] | [3] | [4] | [5]

O=C(O)CCCCCCNC1c2ccccc2CCc2ccccc21
inactive: [1] | [2] | [3] | [4] | [5]

c1cc2c(c(N3CCNCC3)c1)OCCO2
inactive: [1] | [2] | [3] | [4] | [5]

NC(=O)CN1CCCC1=O
inactive: all assays above

c1ccc2c(c1)Sc1ccccc1N2CC1CN2CCC1CC2 (stereo unspecified)
active: [1] 3.16 µM
inactive: [2]

C[C@H](CN1CCOCC1)C(C(=O)N1CCCC1)(c1ccccc1)c1ccccc1
inactive: [1]

Oc1c(Br)cc(Br)cc1Br
inactive: [1] | [2] | [3] | [4] | [5]

Cc1nnc2n1-c1sc(CCc3ccc(CC(C)C)cc3)cc1C(c1ccccc1Cl)=NC2C (stereo unspecified)
inactive: [1] | [2] | [3]

CC[n+]1c(-c2ccccc2)c2cc(N)ccc2c2ccc(N)cc21
inactive: [1]

N#Cc1nn(-c2c(Cl)cc(C(F)(F)F)cc2Cl)c(N)c1S(=O)C(F)(F)F (stereo unspecified)
inactive: [1]

C[C@H](N)[C@H](O)c1ccc(O)c(O)c1
inactive: [1] | [2]

CC(C(O)c1ccccc1)N(C)C/C=C/c1ccccc1 (stereo unspecified)
inactive: [1] | [2] | [3] | [4] | [5]

COc1cc(C[C@@H](C)N)c(OC)cc1Br
inactive: [1] | [2] | [3] | [4] | [5]

O=C1NCN(c2ccccc2)C12CCN(CCCOc1ccc(F)cc1)CC2
inactive: [1] | [2] | [3] | [4] | [5]

Cc1ccc(N=CN(C)C=Nc2ccc(C)cc2C)c(C)c1
inactive: [1] | [2] | [3] | [4] | [5]

CC[C@H](O)C(C[C@H](C)N(C)C)(c1ccccc1)c1ccccc1
inactive: [1]

CN1CCC(N(Cc2ccccc2)c2ccccc2)CC1
inactive: [1] | [2] | [3] | [4] | [5]

CC1N=C(N)OC1c1ccccc1 (stereo unspecified)
inactive: [1] | [2] | [3] | [4] | [5]

CCO[C@H]1O[C@@H]2OC3(C)CC[C@H]4[C@H](C)CC[C@@H]([C@H]1C)[C@@]24OO3
inactive: [1] | [2]

Cc1ncc2n1-c1ccc(Cl)cc1C(c1ccccc1F)=NC2
inactive: [1] | [2] | [3] | [4] | [5]

CCNc1nc(Cl)nc(NCC)n1
inactive: [1] | [2] | [3] | [4] | [5]

CC1COC2(c3ccccc3Cl)c3cc(Cl)ccc3NC(=O)CN12 (stereo unspecified)
inactive: [1] | [2] | [3] | [4] | [5]

CCC1(CC)C(=O)NC(=O)NC1=O
inactive: [1] | [2] | [3] | [4] | [5]

COc1ccc(C(=O)N2CCCC2=O)cc1
inactive: all assays above
